Several values for one entry are separate records, joined by “and”; a condition that tells them apart may be missing. Identical values can stand only once. Inconclusive results are not listed. Activity calls are given as the source filed them. Unless noted, the call rests on the fitted dose curve; in most records, active means well fitted curve in the direction sought with a large enough effect; inconclusive means small, poorly fitted or top-dose-only effect, or another doubt; inactive means no such curve, though single readings can be large; an effect the other way counts as inactive or inconclusive.
Tests used:
[1] = qHTS for Inhibitors of Plasmodium falciparum (DD2) proliferation (AID 504314);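 further: parasite DNA measured by SYBR Green fluorescence after red cell lysis; plate controls were DMSO vehicle for no effect and artemisinin wells for full effect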
Method in brief: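 SYBR Green growth assay: 72 h compound exposure of infected red cells (2.5% hematocrit, 0.3% parasitemia), then lysis and overnight dye staining, fluorescence 485/535 nm. Values scaled between DMSO and 0.29 uM artemisinin controls.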

[2] = qHTS for Inhibitors of Plasmodium falciparum (GB4) proliferation (AID 504315);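 further: 0% = DMSO vehicle and -100% = 0.29 µM artemisinin control; nearly all actives have a fitted effect of over 50% in size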
Method in brief: (§1)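 Parasite growth measured as SYBR Green DNA fluorescence (ex 485, em 535 nm) after overnight lysis following 72 h culture at 37 °C, 0.3% parasitemia, 2.5% hematocrit. Values normalized against DMSO and 0.29 uM artemisinin controls, with plate-stack correction.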

[3] = qHTS for Inhibitors of Plasmodium falciparum (7G8) proliferation (AID 504316);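 further: series mostly up to about 6.7 µM; 0% = DMSO vehicle and -100% = 0.29 µM artemisinin full kill; nearly all actives have a fitted effect of over 65% in size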
Method in brief: as §1

[4] = qHTS for Inhibitors of Plasmodium falciparum (HB3) proliferation (AID 504318);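 further: 0% = DMSO vehicle and -100% = artemisinin control; nearly all actives have a fitted effect of over 60% in size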
Method in brief: as §1

[5] = qHTS for Inhibitors of Plasmodium falciparum (CP250) proliferation (AID 504320);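 further: plate controls were DMSO vehicle for no effect and 0.29 µM artemisinin control for full effect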
Method in brief: as §1

[6] = biological target: Atrial natriuretic peptide receptor 1 (Homo sapiens) (UniProt P16066); assay: Natriuretic polypeptide receptor (hNpr1) antagonism - Pilot CMLD screen (AID 1347052; calls by dose curve;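 further: HEK293 cells with hNpr1 stimulated by hNppA peptide at 0.1 nM; cGMP level read as GloSensor luciferase luminescence after agonist stimulation; series mostly up to about 9.2 µM; on the % scale 0 is the no-effect control and ±100 the full control effect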)
Atrial natriuretic peptide receptor 1 (Homo sapiens), sequence (P16066 whole entry, looked up): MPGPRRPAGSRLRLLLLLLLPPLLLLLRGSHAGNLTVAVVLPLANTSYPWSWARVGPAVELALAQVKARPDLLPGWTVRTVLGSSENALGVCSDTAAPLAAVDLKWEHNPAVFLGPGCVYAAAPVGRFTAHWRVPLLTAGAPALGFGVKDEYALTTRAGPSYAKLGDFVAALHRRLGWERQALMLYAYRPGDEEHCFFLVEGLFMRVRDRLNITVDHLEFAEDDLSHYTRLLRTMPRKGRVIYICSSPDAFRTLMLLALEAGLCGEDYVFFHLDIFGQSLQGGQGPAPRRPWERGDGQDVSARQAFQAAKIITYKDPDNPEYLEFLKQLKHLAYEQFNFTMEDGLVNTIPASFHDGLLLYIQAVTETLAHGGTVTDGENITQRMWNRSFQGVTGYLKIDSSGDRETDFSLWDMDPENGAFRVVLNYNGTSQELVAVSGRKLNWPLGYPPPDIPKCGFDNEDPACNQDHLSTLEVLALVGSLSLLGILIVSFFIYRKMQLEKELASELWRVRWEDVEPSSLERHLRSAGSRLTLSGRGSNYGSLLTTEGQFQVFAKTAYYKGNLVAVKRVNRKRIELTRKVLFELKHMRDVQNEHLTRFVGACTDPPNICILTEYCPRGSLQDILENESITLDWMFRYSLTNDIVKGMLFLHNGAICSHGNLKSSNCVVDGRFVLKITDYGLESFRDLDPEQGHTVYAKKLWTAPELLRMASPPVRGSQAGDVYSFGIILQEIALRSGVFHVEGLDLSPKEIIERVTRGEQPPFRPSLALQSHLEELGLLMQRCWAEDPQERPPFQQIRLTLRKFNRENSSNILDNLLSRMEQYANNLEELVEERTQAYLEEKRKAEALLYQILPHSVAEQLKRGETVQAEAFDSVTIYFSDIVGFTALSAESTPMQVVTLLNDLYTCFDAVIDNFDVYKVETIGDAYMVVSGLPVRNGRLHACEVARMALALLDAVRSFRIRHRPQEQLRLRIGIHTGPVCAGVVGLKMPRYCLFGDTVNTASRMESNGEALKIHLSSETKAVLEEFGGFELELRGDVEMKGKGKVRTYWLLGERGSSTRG

COC1=C[C@H](C(=O)NCCOC(C)=O)[C@H](C)[C@@H](c2ccccc2)CC1=O
inactive: Potency [1] | Potency [2] | Potency [3] | Potency [4] | Potency [5] | Potency [6]

C=CC1=C2C=C(C3CC3)N(C(CO)CO)C=C2C(=O)C(C)(OC(=O)c2ccco2)C1=O (configuration not stated)
inactive: Potency [1] | Potency [2] | Potency [3] | Potency [4] | Potency [5] | Potency [6]

O[C@@H]1CO[C@@H](C=Cc2ccccc2)[C@H]1OCc1cccc(Br)c1
inactive: Potency [1] | Potency [2] | Potency [3] | Potency [4] | Potency [5] | Potency [6]

O=C(NC(CC1=CCCCC1)c1ccccc1)C(F)(F)F (configuration not stated)
inactive: Potency [1] | Potency [2] | Potency [3] | Potency [4] | Potency [5] | Potency [6]

COC1=C[C@H](C(=O)NCc2ccc(Br)cc2)C(C)C(c2ccccc2)CC1=O (some centres not stated)
inactive: Potency [1] | Potency [2] | Potency [3] | Potency [4] | Potency [5] | Potency [6]

CCN1C(=NCCc2cccnc2)NC(c2ccccc2)C(C(=O)OC)=C1C (configuration not stated)
inactive: Potency [1] | Potency [2] | Potency [3] | Potency [4] | Potency [5] | Potency [6]

C=CC[C@@H]1C=C[C@@H](ON=C2[C@H]3CCn4c(=O)n(-c5ccccc5)c(=O)n4[C@@H]3[C@H](O)[C@@H]3O[C@H]23)[C@@H](CO)O1
inactive: Potency [1] | Potency [2] | Potency [3] | Potency [4] | Potency [5] | Potency [6]

CCCCCCC(=O)Cc1cc(OC)c(OC)cc1C=C(C(C)=O)C(=O)OC
inactive: Potency [1] | Potency [2] | Potency [3] | Potency [4] | Potency [5] | Potency [6]

COC1=C[C@H](C(=O)NCc2ccccc2)[C@@]2(C)Cc3ccccc3[C@@H]2CC1=O
inactive: Potency [1] | Potency [2] | Potency [3] | Potency [4] | Potency [5] | Potency [6]

CCN1C(=O)[C@@H]2[C@H]3[C@H](O)[C@H](O)CC(=NO[C@H](C)CN4CCCc5nc(C)c(C)cc54)[C@@H]3CC[C@H]2C1=O
inactive: Potency [1] | Potency [2] | Potency [3] | Potency [4] | Potency [5] | Potency [6]

COC(=O)C1=C(C(=O)OC)[C@@H]2N(C)c3ccccc3[C@@]23CCC(=O)N(Cc2ccco2)C3=N1
inactive: Potency [1] | Potency [2] | Potency [3] | Potency [4] | Potency [5] | Potency [6]

COC[C@H]1O[C@@H]2O[C@@H]1[C@@H](C=Cc1ccccc1)C[C@H]2C
inactive: Potency [1] | Potency [2] | Potency [3] | Potency [4] | Potency [5] | Potency [6]

COC(=O)CCC(=O)OC1(C)C(=O)C2=COC(c3ccc(OC)cc3)=CC2=C(Br)C1=O (configuration not stated)
inactive: Potency [1] | Potency [2] | Potency [3] | Potency [4] | Potency [5] | Potency [6]

C#CCN1C(=O)CC[C@@]23C1=NC(C(=O)OC)=C(C(=O)OC)[C@@H]2N(C)c1ccccc13
inactive: Potency [1] | Potency [2] | Potency [3] | Potency [4] | Potency [5] | Potency [6]

CCN1C(=O)NC(c2cccc(F)c2)C(C(=O)OC)=C1C (configuration not stated)
inactive: Potency [1] | Potency [2] | Potency [3] | Potency [4] | Potency [5] | Potency [6]

COC(=O)[C@H]1[C@@H](c2cccc(C(F)(F)F)c2)NC(=O)N(Cc2ccccc2)[C@@H]1C
inactive: Potency [1] | Potency [2] | Potency [3] | Potency [4] | Potency [5] | Potency [6]

C[C@H]1Cc2c(-c3ccccc3)nc3c(c2CO1)CN(C(=O)Nc1cccc(C#N)c1)CC3
inactive: activity, negative = inhibition [1] -4.46% [at 1.12 µM] | Potency [2] | Potency [3] | Potency [4] | Potency [5] | Potency [6]

COC(=O)C[C@H]1c2ccccc2C2=C(C[C@@H](C)[C@H]3C(=O)N(c4ccccc4)C(=O)[C@@H]23)N1C(=O)OC
inactive: activity, negative = inhibition [1] 2.35% [at 1.12 µM] and 0.352% [at 1.12 µM] | Potency [2] | Potency [3] | Potency [4] | Potency [5] | Potency [6]

C=C1CN2C(=NC(c3ccccc3)C(C(=O)OC)=C2C)O1 (configuration not stated)
inactive: Potency [1] | Potency [2] | Potency [3] | Potency [4] | Potency [5] | Potency [6]

COC(=O)C1=C(C)N(Cc2ccccc2)C(=O)NC1c1ccccc1 (configuration not stated)
inactive: Potency [1] | Potency [2] | Potency [3] | Potency [4] | Potency [5] | Potency [6]

COC(=O)CC=C[C@H](C)[C@@H](NC(=O)C(F)(F)F)c1ccccc1Br
inactive: Potency [1] | Potency [2] | Potency [3] | Potency [4] | Potency [5] | Potency [6]

C=CCN1C(=O)[C@@]2(CC(C)=CC[C@@H](C)O2)c2ccccc21
inactive: Potency [1] | Potency [2] | Potency [3] | Potency [4] | Potency [5] | Potency [6]

CCOC(=O)CN1C(=O)N[C@@H](c2cccc(C(F)(F)F)c2)[C@H](C(C)=O)[C@H]1C
inactive: Potency [1] | Potency [2] | Potency [3] | Potency [4] | Potency [5] | Potency [6]

COCC=CC1=CC2=CC(=O)C(C)(OC(=O)c3cnc4ccccc4n3)C(=O)C2=CN1Cc1ccccc1 (configuration not stated)
inactive: Potency [1] | Potency [2] | Potency [3] | Potency [4] | Potency [5] | Potency [6]

CC1=CC[C@@H](C)O[C@@]2(C1)C(=O)N(Cc1ccc(Br)cc1)c1ccccc12
inactive: Potency [1] | Potency [2] | Potency [3] | Potency [4] | Potency [5] | Potency [6]

CCN1C(=NCc2ccc3c(c2)OCO3)N[C@@H](c2ccccc2)[C@H](C(=O)OC)[C@H]1C
inactive: Potency [1] | Potency [2] | Potency [3] | Potency [4] | Potency [5] | Potency [6]

C=CCOC(=O)C(C(C)=O)[C@@H](NC(=O)OC)c1ccco1 (some centres not stated)
inactive: Potency [1] | Potency [2] | Potency [3] | Potency [4] | Potency [5] | Potency [6]

c1ccc(-c2nc(-c3ccccc3)c(NC3CCCCC3)o2)cc1
inactive: Potency [1] | Potency [2] | Potency [3] | Potency [4] | Potency [5] | Potency [6]

COC[C@H]1O[C@H](c2ccccc2)C=C[C@H]1OCC=C(C)C
inactive: Potency [1] | Potency [2] | Potency [3] | Potency [4] | Potency [5] | Potency [6]

O=P1(O)Oc2c(c(-c3ccccc3)cc3ccc4ccccc4c23)-c2c(-c3ccccc3)cc3ccc4ccccc4c3c2O1
inactive: Potency [1] | Potency [2] | Potency [3] | Potency [4] | Potency [5] | Potency [6]

COc1cccc(O[C@H]2C=C[C@@H](c3ccccc3)O[C@H]2CO)c1
inactive: Potency [1] | Potency [2] | Potency [3] | Potency [4] | Potency [5] | Potency [6]

C=C(C)C(=O)C=CCCCC=CC(=O)OCC
inactive: Potency [1] | Potency [2] | Potency [3] | Potency [4] | Potency [5] | Potency [6]

CC1(OC(=O)C2CCCC2)C(=O)C=C2C=C3CCCCN3C=C2C1=O (configuration not stated)
inactive: activity, negative = inhibition [1] 1.6% [at 1.12 µM] | Potency [2] | Potency [3] | Potency [4] | Potency [5] | Potency [6]

COC(=O)C1=C(C(=O)OC)[C@@H]2Nc3ccccc3[C@@]23C[C@@H](C(=O)OC)N(C(=O)Nc2ccc(C(F)(F)F)cc2)C3=N1
inactive: Potency [1] | Potency [2] | Potency [3] | Potency [4] | Potency [5] | Potency [6]

CC(=O)N1C(=O)NC(C)=C(C#N)C1c1ccccc1 (configuration not stated)
inactive: Potency [1] | Potency [2] | Potency [3] | Potency [4] | Potency [5] | Potency [6]

C[C@@H]1C[C@](C)(C(=O)c2ccc3c(c2)OCO3)C=C1c1ccc2c(c1)OCO2
inactive: Potency [1] | Potency [2] | Potency [3] | Potency [4] | Potency [5] | Potency [6]

CCOC(=O)OC[C@H]1O[C@H](C#Cc2ccc(F)cc2F)C=C[C@H]1OC(=O)OCC
inactive: Potency [1] | Potency [2] | Potency [3] | Potency [4] | Potency [5] | Potency [6]

CCCCCCCc1cc2ccccc2c2c(C(=O)OCC)c(C(=O)OCC)c(C(=O)OCC)n12
inactive: Potency [1] | Potency [2] | Potency [3] | Potency [4] | Potency [5] | Potency [6]

CC1(OC(=O)C2CCCC2)C(=O)C=C2C=C(c3ccsc3)OC=C2C1=O (configuration not stated)
inactive: Potency [1] | Potency [2] | Potency [3] | Potency [4] | Potency [5] | Potency [6]

C[C@H]1CC[C@H]2C(=O)O[C@H](CO)CN2[C@H]1c1ccc(Br)cc1
inactive: Potency [1] | Potency [2] | Potency [3] | Potency [4] | Potency [5] | Potency [6]

COc1ccc2c(c1)C(NC(=O)C(F)(F)F)CC21CCCCC1 (configuration not stated)
inactive: Potency [1] | Potency [2] | Potency [3] | Potency [4] | Potency [5] | Potency [6]

O=C1NC[C@H](c2ccccc2)N1
inactive: Potency [1] | Potency [2] | Potency [3] | Potency [4] | Potency [5] | Potency [6]

COC(=O)CC=C[C@@H](C)[C@@H](C=NOC[C@@H](O)COCc1ccco1)OC
inactive: Potency [1] | Potency [2] | Potency [3] | Potency [4] | Potency [5] | Potency [6]

CC(C)CON=C1C[C@@H](O)[C@@H](O)[C@@H]2[C@H]3C(=O)N(C[C@@H]4CCCO4)C(=O)[C@@H]3CC[C@@H]12
inactive: Potency [1] | Potency [2] | Potency [3] | Potency [4] | Potency [5] | Potency [6]

CC1=C[C@@H](C)OC2(C1)C(=O)N(CC1CC1)c1cccc(Br)c12 (some centres not stated)
inactive: Potency [1] | Potency [2] | Potency [3] | Potency [4] | Potency [5] | Potency [6]

COc1cc2c(cc1OC)[C@@H]1O[C@](c3ccsc3)(C2)OC2=C1C(=O)OC1(CCCCC1)C2
inactive: Potency [1] | Potency [2] | Potency [3] | Potency [4] | Potency [5] | Potency [6]

CCOC(=O)NN=C1C[C@@H](O)[C@@H](O)[C@@H]2[C@H]3C(=O)N([C@@H](C)c4ccccc4)C(=O)[C@@H]3CC[C@H]12
inactive: Potency [1] | Potency [2] | Potency [3] | Potency [4] | Potency [5] | Potency [6]

COC(=O)C1=C(C(=O)OC)[C@@H]2N(C)c3ccc(OC)cc3[C@@]23C[C@@H](C(=O)OC)N(C(=O)c2ccco2)C3=N1
inactive: activity, negative = inhibition [1] -1.01% [at 1.12 µM] | Potency [2] | Potency [3] | Potency [4] | Potency [5] | Potency [6]

COC(=O)C1=C(C)[C@@H](O)[C@@H](C)[C@](C)(c2cc(OC)c(C)c(OC)c2COc2ccccc2)O1
inactive: Potency [1] | Potency [2] | Potency [3] | Potency [4] | Potency [5] | Potency [6]

CCN1C(=O)[C@@H]2[C@H]3[C@H](O)[C@H](O)CC(=NO[C@H](C)c4cn([C@@H]5COC[C@@H]5O)nn4)[C@@H]3CC[C@H]2C1=O
inactive: Potency [1] | Potency [2] | Potency [3] | Potency [4] | Potency [5] | Potency [6]

COC(=O)C1=C(C)N(CC2CC2)C(=O)NC1c1ccccc1 (configuration not stated)
inactive: Potency [1] | Potency [2] | Potency [3] | Potency [4] | Potency [5] | Potency [6]

c1ccc(-c2nc(-c3ccccc3)c(Nc3ccc4ccccc4c3)o2)cc1
inactive: Potency [1] | Potency [2] | Potency [3] | Potency [4] | Potency [5] | Potency [6]

From PubChem BioAssay (NCATS)
